# Data as given in PubChem BioAssay AID720650 (Broad Institute, 2013).
# A number with no mark means an inactive call. Calls of active or inactive are those of the source. How the calls were made is not given here.
# Test: Biochemical counterscreen for C difficile toxins, absence of UDPG, inhibitor dose response (AID 720650)
# Conditions: series mostly up to 19.5 µM; activity change, negative = inhibition: at the top concentration
SMILES,"activity change, negative = inhibition",AC50
O=C1NN=C2CCCCCCC12 (configuration not stated),-4.67%,–
O=C(CCC(=O)N1CCSc2ccccc21)Nc1cccc(F)c1,-8.2%,–
CO[C@@H]1CN(C)C(=O)c2cc(NC(=O)NC(C)C)ccc2OC[C@@H](C)N(S(C)(=O)=O)C[C@H]1C,7.43% [at 6.8 µM],–
COc1ccc(C(=O)NC(C(=O)NCc2ccccc2OC)C(C)C)cc1 (configuration not stated),-8.6%,–
Cc1ccc(S(=O)(=O)N2CCC(C(=O)OCC(=O)NCCc3ccccc3)CC2)cc1C,6.81%,–
CC1C(c2ccc3c(c2)OCO3)c2cc3c(cc2OC1N1CCOCC1)OCO3 (configuration not stated),-9.1%,–
Cc1ccc(C(=O)Nc2ncc([N+](=O)[O-])s2)cc1,–,> 39 µM
Cc1c(-n2c(O)c(C3=c4ccccc4=NC3=O)sc2=S)c(=O)n(-c2ccccc2)n1C,6.56%,–
CNC(C(=O)c1ccccc1)C(OC)c1cccc([N+](=O)[O-])c1 (configuration not stated),-4.43%,–
Cc1cc(SCC(=O)N/N=C/c2ccco2)nc2ccccc12,–,> 39 µM
COCC#Cc1ccc2c(c1)O[C@@H](CN(C)C(=O)CC1CC1)[C@H](C)CN([C@@H](C)CO)S2(=O)=O,-7.14%,–
CCN(CC)CCCCN1c2ccccc2Sc2ccccc21,–,7.03 µM (active)
O=c1[nH]nc(-c2ccc(F)cc2)cc1Cc1ccccc1,0.756%,–
O=C(CSc1cccc2cccnc12)N/N=C/c1ccc(O)cc1,–,11.1 µM (active)
Cc1ccc(NNC(=O)c2ccno2)c(C)c1,–,5.41 µM (active)
CC(C)C12NC(=O)NC(=O)N1CCS2 (configuration not stated),-8.68%,–
CSc1nc2c(c(=O)[nH]c(=O)n2C)n1Cc1ccccc1,-0.889%,–
